Measured values: PubChem BioAssay (NCATS)
“And” between values parts separate entries of the source, which are not always exact repeats. Equal entries are not always repeated. Records with an inconclusive call do not appear. The source made the active and inactive calls. Unless noted, calls follow the shape of the dose curve; as a rule, active = well fitted curve in the direction sought with a large enough effect; inconclusive = small, poorly fitted or top-dose-only effect, or another doubt; inactive = no such curve, though single readings can be large; an effect the other way counts as inactive or inconclusive.

Legend:
[1] = Cell Viability - BJ (AID 421; calls by dose curve;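 also: potency is read from the fitted curve at half-maximal effect; cells exposed to compound for 40 hours at 37 °C before readout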); settings: BJ fibroblast viability, qHTS
Method in brief: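 Cytotoxicity in human BJ foreskin fibroblasts is scored as loss of cellular ATP after a 40-hour exposure, measured by luciferase luminescence. Controls are DMSO and 100 uM tamoxifen.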

[2] = Cell Viability - Jurkat (AID 426;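 active = dose-dependent loss of cell ATP signal giving a full or clear fitted curve, ranked by lower potency value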; also: potency is read from the fitted curve at half-maximal effect); settings: qHTS
Method in brief: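 Jurkat (Clone E6-1) cells, 5000/well in complete medium, exposed to compounds for 40 hr at 37C; intracellular ATP measured by CellTiter-Glo luminescence after 20 min at room temperature. AC50 from Hill fits.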

[3] = Cell Viability - Hek293 (AID 427;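 active = compounds whose dose-response curve shows a full or clear partial loss of cell viability, called from curve shape rather than a numeric limit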;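 also: potency is read from the fitted curve at half-maximal effect; cells exposed to compound for 40 hours at 37 °C before reading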); settings: qHTS
Method in brief: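 qHTS, human embryonic kidney (adenovirus-transformed) cells; 40 hr cpd, 37 °C; CellTiter-Glo ATP luminescence. Norm: DMSO = 0, 100 uM tamoxifen = 100% inhibition. Hill-fit AC50.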

[4] = Cell Viability - HepG2 (AID 433; calls by dose curve;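 also: potency is read from the fitted curve at half-maximal effect; potency for ATP loss meaning cytotoxicity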); settings: qHTS
Method in brief: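 In this qHTS format, a 40 h, 37 °C compound incubation of HepG2 cells in complete medium precedes a 20 min CellTiter-Glo step at room temperature. Tamoxifen and doxorubicin serve as positive controls; Hill-equation fits yield AC50.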

[5] = Cell Viability - MRC5 (AID 434; calls by dose curve;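 also: potency is read from the fitted curve at half-maximal effect; potency reflects cytotoxicity seen as loss of intracellular ATP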); settings: MRC5 lung fibroblast viability, qHTS
Method in brief: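 MRC5 normal human lung fibroblasts, 1500 cells/well, exposed to compound for 40 hr at 37 C. Cellular ATP was read by CellTiter-Glo luminescence; data normalized to DMSO and 100 uM tamoxifen, with AC50 from Hill fits.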

[6] = Cell Viability - Mesenchymal (AID 546); settings: mesenchymal cells viability, qHTS; series mostly up to 91.7 µM;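 also: cells exposed to compound for 40 hours before reading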
Method in brief: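 Human kidney mesenchymal cells from normal renal glomeruli, 1000 cells/well, rested 5 hr at 37 °C, then treated 40 hr at 37 °C in complete medium. Cellular ATP read by CellTiter-Glo luminescence; AC50 from Hill-equation fits.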

[7] = Cellular Toxicity (caspase-3) HepG2 (AID 654); settings: HepG2 caspase-3 activation, luminescence, 0% = DMSO only, 100% = tamoxifen; series mostly up to 92.2 µM;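 also: cells exposed to compound for 16 hours before reading; 0% = DMSO alone and 100% = caspase signal from 100 µM tamoxifen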
Method in brief: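 HepG2 cells (1500/well) were treated 16 h at 37 °C in complete medium, then caspase 3/7 activity was read by Caspase-Glo luminescence. Data were normalized to DMSO and 100 uM tamoxifen; AC50 came from Hill-equation fits of qHTS concentration-response.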

[8] = Cellular Toxicity (caspase-3) HUV-EC-C (AID 656); settings: HUV-EC-C cells, caspase-3 activation (apoptosis), vehicle = 0, 100 µM tamoxifen = 100%; series mostly up to 92.2 µM
Method in brief: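 Concentration-dependent caspase 3/7 induction was assessed in HUV-EC-C cells exposed for 16 hours. Data scaled between DMSO and tamoxifen (100 uM) controls.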

[9] = Cellular Toxicity (caspase-3) BJ (AID 658); settings: BJ fibroblasts, luminescence, normalized: DMSO 0%, staurosporine 100%; series mostly up to 91.7 µM
Method in brief: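 BJ human foreskin fibroblasts, 1000 cells/well, treated 16 hours at 37 °C in complete medium; caspase 3/7 activity by Caspase-Glo luminescence after 1 hr at room temperature. Normalized to DMSO and 10 uM staurosporine; AC50 from Hill fits.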

[10] = Cellular Toxicity (caspase-3) MRC-5 (AID 659); settings: MRC-5 cells, luminescence, normalized: DMSO 0%, 10 µM staurosporine 100%; series mostly up to 91.7 µM
Method in brief: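 MRC-5 human normal lung fibroblasts, 1500 cells/well, treated 16 h at 37 °C in complete medium. Caspase 3/7 measured by Caspase-Glo luminescence after 1 h at room temperature. Normalized to DMSO and 10 uM staurosporine; AC50 from Hill fit.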

[11] = Cellular Toxicity (caspase-3) SK-N-SH (AID 661); settings: SK-N-SH caspase-3 activation, qHTS; series mostly up to 91.7 µM
Method in brief: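 Human SK-N-SH neuroblastoma cells, 1500/well, were exposed to compounds for 16 hours at 37 °C. Caspase-Glo 3/7 luminescence was normalized to DMSO (basal) and 10 uM staurosporine (100%), and AC50 came from a Hill fit.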

[12] = Cellular Toxicity (caspase-3) Hek293 (AID 664); settings: HEK293 caspase-3 activation, DMSO = 0%, 100 µM tamoxifen = 100%; at 92.2 µM (top of the series);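 also: cells exposed to compound for 16 h at 37 °C before readout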
Method in brief: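 HEK293 cells in complete medium treated 16 h at 37 °C, then Caspase-Glo 3/7 luminescence read after 20 min at room temperature. Normalized to DMSO and 100 uM tamoxifen; AC50 from Hill fit of concentration-response.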

[13] = MultiTox-Fluor Cytotoxicity Assay - LYMP1-001 - Dead Cells (AID 946); settings: LYMP1-001 lymphoblastoid cells, dead-cell protease fluorescence; series mostly up to 92.2 µM
Method in brief: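 Seed 2500 LYMP1-001 cells/well, incubate 5 hr at 37 C; add compound, 16 hr at 37 C; add MultiTox-Fluor reagent, 60 min RT; read dead-cell fluorescence Ex/Em=485/520. Normalize to DMSO and 15 uM tetraoctylammonium bromide.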

[14] = Cell Viability - LYMP1-002 - Assay at 16 hr (AID 948); settings: LYMP1-002 lymphoblastoid cell viability; series mostly up to 92.2 µM;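 also: 0% = DMSO alone and full effect = 92 µM tetraoctylammonium bromide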
Method in brief: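 In this qHTS, lymphoblastoid LYMP1-002 cells (human) receive compounds for 16 hr at 37 C. Viability is taken from CellTiter-Glo ATP luminescence, and AC50 derives from standard Hill fits.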

[15] = MultiTox-Fluor Cytotoxicity Assay - LYMP1-002 - Live Cells (AID 955); settings: LYMP1-002 lymphoblastoid live-cell protease fluorescence viability; series mostly up to 46.1 µM; also: % is scaled to controls: 0 for no effect and ±100 for the full control effect
Method in brief: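 Human lymphoblastoid LYMP1-002 cells, 2500/well, treated 16 h at 37 C in complete medium. Live-cell protease activity via GF-AFC fluorescence (Ex/Em 405/510) after 60 min reagent incubation; AC50 from Hill fits.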

[16] = MultiTox-Fluor Cytotoxicity Assay - LYMP1-003 - Dead Cells (AID 961); settings: LYMP1-003 lymphoblastoid cells, dead-cell protease fluorescence; series mostly up to 92.2 µM; also: nearly all actives have a fitted effect of over 70% in size
Method in brief: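 LYMP1-003 lymphoblastoid, 2500 cells/well, 5 hr settle then 16 hr cpd at 37 C; MultiTox-Fluor reagent 60 min RT; Ex/Em 485/520 dead-cell signal; norm. DMSO = 0%, 15 uM tetraoctylammonium bromide = 100%; Hill AC50.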

[17] = Cell Viability - LYMP2-016 (AID 984); settings: LYMP2-016 lymphoblastoid cell viability, qHTS; series mostly up to 92.2 µM; also: % is scaled to controls: 0 for no effect and ±100 for the full control effect; nearly all actives have a fitted effect of over 55% in size
Method in brief: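 Concentration-dependent ATP depletion measured in LYMP2-016 lymphoblastoid cells, 24 h, 37 C; luciferase-based luminescent detection; Hill-equation AC50.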

[18] = Cell Viability - LYMP2-026 (AID 989); settings: LYMP2-026 lymphoblastoid cell viability, qHTS; series mostly up to 92.2 µM; also: % is scaled to controls: 0 for no effect and ±100 for the full control effect; nearly all actives have a fitted effect of over 50% in size
Method in brief: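 Human lymphoblastoid LYMP2-026 cells, 2500/well, exposed to compound 24 h at 37 C in complete medium. Viability as intracellular ATP by CellTiter-Glo luminescence; AC50 from Hill fits of qHTS concentration-response.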

[19] = qHTS Assay for Identification of Small Molecule Inducers of Hypoxia Response (AID 2120; active = well fitted curve in the direction sought with a large enough effect in the signal ratio, with a control signal flat, not every such curve was filed as active; the % refers to the signal ratio; also: 0% is about no effect); settings: hypoxia response reporter cells, beta-lactamase ratio readout; series mostly up to 104 µM
Method in brief: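 HRE-bla ME-180 cells in Opti-MEM with 0.5% dialyzed FBS, pre-plated 4-5 h, then compound titration for 17 h at 37 degrees Celsius. CCF4 loaded 2.5 h at room temperature; 460/530 nm ratio gave %Activity and AC50 for induction.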

[20] = target: Peroxisome proliferator-activated receptor alpha (Homo sapiens) (UniProt Q07869); test: qHTS assay for small molecule agonists of the peroxisome proliferator-activated receptor alpha (PPARalpha) signaling pathway (AID 651778); settings: PathHunter PPARalpha complementation, chemiluminescence, 6 h; stronger effect = higher value; also: % of control where 0% means no effect
Method in brief: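 Enzyme-fragment complementation assay in which ligand-bound PPARalpha translocates and forms an active enzyme that generates chemiluminescence. Cells were plated overnight, exposed to compound for 6 hr at 37 C, and then given detection reagent for 60 min at room temperature.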

Peroxisome proliferator-activated receptor alpha (Homo sapiens), sequence (Q07869 whole entry, looked up, the tested form may be a part): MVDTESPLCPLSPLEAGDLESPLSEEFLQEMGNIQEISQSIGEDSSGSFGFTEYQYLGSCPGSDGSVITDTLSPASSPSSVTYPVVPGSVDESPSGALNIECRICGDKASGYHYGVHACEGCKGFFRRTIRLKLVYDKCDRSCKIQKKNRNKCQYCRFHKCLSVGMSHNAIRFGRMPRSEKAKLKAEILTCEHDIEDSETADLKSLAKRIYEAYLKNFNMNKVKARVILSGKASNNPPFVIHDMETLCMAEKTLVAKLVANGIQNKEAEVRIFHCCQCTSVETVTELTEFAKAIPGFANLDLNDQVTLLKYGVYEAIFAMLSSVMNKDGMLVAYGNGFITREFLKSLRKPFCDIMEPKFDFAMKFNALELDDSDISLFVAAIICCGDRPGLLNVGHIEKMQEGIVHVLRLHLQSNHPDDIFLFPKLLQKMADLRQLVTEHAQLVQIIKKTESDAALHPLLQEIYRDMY

c1ccoc1
inactive: Potency [1] > 92 µM | Potency [2] > 92 µM | Potency [3] > 92 µM | Potency [4] > 92 µM | Potency [5] > 92 µM | Potency [6] | outcome [7] | outcome [8] | outcome [9] | outcome [10] | Potency [11] | caspase-3 activation [12] -1.2% | outcome [13] | outcome [14] | outcome [15] | Potency [16] | Potency [17] | Potency [18] | Potency [19] | max response [20] 0.928%

CCC(Cl)[N+](=O)[O-] (stereo not given)
inactive: Potency [1] > 92 µM | Potency [2] > 92 µM | Potency [3] > 92 µM | Potency [4] > 92 µM | Potency [5] > 92 µM | Potency [6] | outcome [7] | outcome [8] | outcome [9] | outcome [10] | Potency [11] | caspase-3 activation [12] -0.0531% | outcome [13] | outcome [14] | outcome [15] | Potency [16] | Potency [17] | Potency [18] | Potency [19] | max response [20] 11.6%

Clc1cccc2ccccc12
inactive: Potency [1] > 92 µM | Potency [2] > 92 µM | Potency [3] > 92 µM | Potency [4] > 92 µM | Potency [5] > 92 µM | Potency [6] | outcome [7] | outcome [8] | outcome [9] | outcome [10] | Potency [11] | caspase-3 activation [12] -0.708% | outcome [13] | outcome [14] | outcome [15] | Potency [16] | Potency [17] | Potency [18] | Potency [19] | max response [20] -0.995%

CC(C)Br
inactive: Potency [1] > 92 µM | Potency [2] > 92 µM | Potency [3] > 92 µM | Potency [4] > 92 µM | Potency [5] > 92 µM | Potency [6] | outcome [7] | outcome [8] | outcome [9] | outcome [10] | Potency [11] | caspase-3 activation [12] -2.59% | outcome [13] | outcome [14] | outcome [15] | Potency [16] | Potency [17] | Potency [18] | Potency [19] | max response [20] -8.27%

NNC(N)=S
inactive: Potency [1] > 92 µM | Potency [2] > 92 µM | Potency [3] > 92 µM | Potency [4] > 92 µM | Potency [5] > 92 µM | Potency [6] | outcome [7] | outcome [8] | outcome [9] | outcome [10] | Potency [11] | caspase-3 activation [12] 0.435% | outcome [13] | outcome [14] | outcome [15] | Potency [16] | Potency [17] | Potency [18] | Potency [19] | max response [20] -1.77%

C/C=C/CC#N
inactive: Potency [1] > 92 µM | Potency [2] > 92 µM | Potency [3] > 92 µM | Potency [4] > 92 µM | Potency [5] > 92 µM | Potency [6] | outcome [7] | outcome [8] | outcome [9] | outcome [10] | Potency [11] | caspase-3 activation [12] 1.26% | outcome [13] | outcome [14] | outcome [15] | Potency [16] | Potency [17] | Potency [18] | Potency [19] | max response [20] -3.98%

c1ccc(NNc2ccccc2)cc1
inactive: Potency [1] > 92 µM | Potency [2] > 92 µM | Potency [3] > 92 µM | Potency [4] > 92 µM | Potency [5] > 92 µM | Potency [6] | outcome [7] | outcome [8] | outcome [9] | outcome [10] | Potency [11] | caspase-3 activation [12] -0.473% | outcome [13] | outcome [14] | outcome [15] | Potency [16] | Potency [17] | Potency [18] | Potency [19] | max response [20] -1.84% and -2.39%

Nc1cc(Cl)cc(Cl)c1
inactive: Potency [1] > 92 µM | Potency [2] > 92 µM | Potency [3] > 92 µM | Potency [4] > 92 µM | Potency [5] > 92 µM | Potency [6] | outcome [7] | outcome [8] | outcome [9] | outcome [10] | Potency [11] | caspase-3 activation [12] 1.09% | outcome [13] | outcome [14] | outcome [15] | Potency [16] | Potency [17] | Potency [18] | Potency [19] | max response [20] 0.393%

C1CC2OC2CC1C1CO1 (stereo not given)
inactive: Potency [1] > 92 µM | Potency [2] > 92 µM | Potency [3] > 92 µM | Potency [4] > 92 µM | Potency [5] > 92 µM | Potency [6] | outcome [7] | outcome [8] | outcome [9] | outcome [10] | Potency [11] | caspase-3 activation [12] -2.81% | outcome [13] | outcome [14] | outcome [15] | Potency [16] | Potency [17] | Potency [18] | Potency [19] | max response [20] -1.95% and -1.6%

O=[N+]([O-])c1ccccc1-c1ccccc1
inactive: Potency [1] > 92 µM | Potency [2] > 92 µM | Potency [3] > 92 µM | Potency [4] > 92 µM | Potency [5] > 92 µM | Potency [6] | outcome [7] | outcome [8] | outcome [9] | outcome [10] | Potency [11] | caspase-3 activation [12] -1.39% | outcome [13] | outcome [14] | outcome [15] | Potency [16] | Potency [17] | Potency [18] | Potency [19] | max response [20] -6.56%

ClCCOCCCl
inactive: Potency [1] > 92 µM | Potency [2] > 92 µM | Potency [3] > 92 µM | Potency [4] > 92 µM | Potency [5] > 92 µM | Potency [6] | outcome [7] | outcome [8] | outcome [9] | outcome [10] | Potency [11] | caspase-3 activation [12] -1.83% | outcome [13] | outcome [14] | outcome [15] | Potency [16] | Potency [17] | Potency [18] | Potency [19] | max response [20] -1.95%
